Reference: PubChem BioAssay (NCATS)
“And” between values parts separate entries of the source, which are not always exact repeats. Equal values may be shown once. Results filed as inconclusive are left out. Entries that show only a call come without a potency. The source made the active and inactive calls. Calls follow the shape of the full dose curve.

Tests used:
[1] = Primary qHTS for inhibitors of SARS-S pseudo-typed particle cell entry (AID 1479145); details: outcome: dose series up to 57.1 µM unless noted; also: nearly all actives have a fitted effect of over 45% in size
[2] = Primary qHTS for Huh7 cytotoxicity: counterscreen for inhibitors of MERS-S pseudotyped particle cell entry (AID 1479147); details: outcome: dose series up to 57.1 µM unless noted
[3] = Primary qHTS for inhibitors of MERS-S pseudo-typed particle cell entry (AID 1479149); details: outcome: dose series up to 57.1 µM unless noted; also: nearly all actives have a fitted effect of over 60% in size
[4] = Primary qHTS for Vero E6 cytotoxicity: counterscreen for inhibitors of SARS-S pseudo-typed particle cell entry (AID 1479150); details: outcome: dose series up to 57.1 µM unless noted
[5] = Cytotoxicity counterscreen for inhibitors of SARS-CoV-2 cell entry (AID 1645845); details: outcome: dose series up to 57.1 µM unless noted; also: nearly all actives have a fitted effect of over 50% in size
Outline: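 After a 15 min room-temperature ATPLite 1step step, luminescence reflected ATP remaining in HEK293-ACE2 cells exposed to compound for 1 h plus 48 h at 37 C, with percent activity set by cell and no-cell controls.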

[6] = Primary qHTS to identify inhibitors of SARS-CoV-2 cell entry (AID 1645846); details: SARS-CoV-2 pseudovirus cell entry assay, luminescence; activity change, negative = inhibition: at 57.1 µM (top of the series) unless noted; also: nearly all actives have a fitted effect of over 45% in size
Outline: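 Luminescence readout (Bright-Glo luciferase) 48 h after pseudoparticle addition. HEK293-ACE2 cells, 1500/well; compound pre-incubation 1 h; Normalized to spike PP and bald PP.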

Row | SMILES | Potency [1] | Potency [2] | Potency [3] | Potency [4] | Potency [5] | activity change, negative = inhibition [6] | Potency [6] | activity change, negative = inhibition [1] | outcome [2] | outcome [3] | activity change, negative = cytotoxicity [4] | activity change, negative = cytotoxicity [5]
1 | Cc1cc(N2CCN([C@@H]3CN[C@H](C(=O)N4CCSC4)C3)CC2)n(-c2ccccc2)n1 | inactive | inactive | inactive | inactive | inactive | -20% | – | – | – | – | – | –
2 | N#C[C@@H]1CCCN1C(=O)CNC12CC3CC(CC(O)(C3)C1)C2 | inactive | inactive | inactive | inactive | inactive | – | inactive | – | – | – | – | –
3 | CCOC(=O)CCC(=O)O[C@H]1[C@H](O[C@@H]2[C@@H](C)[C@H](O[C@H]3C[C@@](C)(OC)[C@@H](O)[C@H](C)O3)[C@@H](C)C(=O)O[C@H](CC)[C@@](C)(O)[C@H](O)[C@@H](C)C(=O)[C@H](C)CC2(C)O)O[C@H](C)C[C@@H]1N(C)C (some centres not stated) | inactive | inactive | inactive | inactive | inactive | -2.45% | – | – | – | – | – | –
4 | CC(C)(C)CC(=O)OCC(=O)[C@@]12OC(C)(C)O[C@@H]1C[C@H]1[C@@H]3CCC4=CC(=O)C=C[C@]4(C)[C@@]3(F)[C@@H](O)C[C@@]12C | inactive | inactive | inactive | inactive | inactive | -18.4% | – | – | – | – | – | –
5 | CCCN(CC)C(CC)C(=O)Nc1c(C)cccc1C (configuration not stated) | inactive | inactive | inactive | inactive | inactive | -22.8% | – | – | – | – | – | –
6 | O=C(O)C1CCc2cc(C3CCCCC3)c(Cl)cc21 (configuration not stated) | inactive | inactive | inactive | inactive | inactive | -32.2% | – | – | – | – | – | –
7 | C=C1/C(=C/C=C2\CCC[C@]3(C)[C@@H]([C@H](C)CCCC(C)(C)O)CC[C@@H]23)C[C@@H](O)[C@@H](OCCCO)[C@@H]1O | inactive | inactive | inactive | inactive | inactive | -12.1% | – | – | – | – | – | –
8 | CCOC(=O)[C@H](CCc1ccccc1)N[C@H](C)C(=O)N1C2CCCCC2C[C@H]1C(=O)O (some centres not stated) | inactive | inactive | inactive | inactive | inactive | -29.8% | – | – | – | – | – | –
9 | Cc1ccc(/C=C2\C(=O)C3(C)CCC2C3(C)C)cc1 (configuration not stated) | inactive | inactive | inactive | inactive | inactive | – | inactive | – | – | – | – | –
10 | Cc1cc(=O)c(C(=O)N[C@@H](C(=O)N[C@@H]2C(=O)N3C(C(=O)O)=C(CSc4nnnn4C)CS[C@H]23)c2ccc(O)cc2)c[nH]1 | inactive | inactive | inactive | inactive | inactive | -20.7% | – | – | – | – | – | –
11 | O=c1c2c(c1=O)N(CCP(=O)(O)O)CCCN2 | inactive | inactive | inactive | inactive | inactive | 3.47% [at 114 µM] | – | – | – | – | – | –
12 | C=CCN1CC[C@]23c4c5ccc(O)c4O[C@H]2[C@@H](OCCOCCOCCOCCOCCOCCOCCOC)CC[C@@]3(O)[C@H]1C5 | inactive | inactive | inactive | inactive | inactive | -22.8% | – | – | – | – | – | –
13 | CC(/C=C1\SC(=S)N(CC(=O)O)C1=O)=C\c1ccccc1 | inactive | inactive | inactive | inactive | inactive | – | inactive | – | – | – | – | –
14 | CCC(=O)NC[C@@H]1C[C@H]1c1cccc2c1CCO2 | inactive | inactive | inactive | inactive | inactive | -21.9% | – | – | – | – | – | –
15 | O=C(OC1C(OC(=O)c2cccnc2)C(OC(=O)c2cccnc2)C(OC(=O)c2cccnc2)C(OC(=O)c2cccnc2)C1OC(=O)c1cccnc1)c1cccnc1 (configuration not stated) | inactive | inactive | inactive | inactive | inactive | -19.4% [at 19 µM] | – | – | – | – | – | –
16 | C=CC1=C(C(=O)O)N2C(=O)[C@@H](NC(=O)/C(=N\OCC(=O)O)c3csc(N)n3)[C@H]2SC1 | inactive | inactive | inactive | inactive | inactive | -7.67% | – | – | – | – | – | –
17 | C[C@]12CCC(=O)C=C1CC[C@@H]1[C@@H]2[C@@H](O)C[C@@]2(C)[C@H]1CC[C@]2(O)C(=O)COP(=O)(O)O | inactive | inactive | inactive | inactive | inactive | 2.63% [at 27.1 µM] | – | – | – | – | – | –
18 | OCCOCCOCCO | inactive | inactive | inactive | inactive | inactive | – | inactive | – | – | – | – | –
19 | CN1CC(O)c2cc(N=NC(N)=O)c(O)cc21 (configuration not stated) | inactive | inactive | inactive | inactive | inactive | -20% | – | – | – | – | – | –
20 | C/C=C(/C)C(=O)O[C@H]1C(C)=CC23C(=O)C(C=C(CO)[C@@H](O)[C@]12O)[C@H]1[C@@H](C[C@H]3C)C1(C)C (some centres not stated) | inactive | inactive | inactive | inactive | inactive | – | inactive | – | – | – | – | –
21 | Cc1cc2nc3c(=O)[nH]c(=O)nc-3n(C[C@@H](O)[C@@H](O)[C@@H](O)COP(=O)(O)O)c2cc1C | – | – | – | – | – | -22.9% [at 11.3 µM] | – | -30.5% [at 11.4 µM] (inactive) | inactive [at 11.4 µM] | inactive [at 11.4 µM] | 1.24% [at 11.4 µM] (inactive) | 3.55% [at 11.3 µM] (inactive)

Row | SMILES | Potency [1] | Potency [2] | Potency [3] | Potency [4] | Potency [5] | activity change, negative = inhibition [6] | Potency [6] | activity change, negative = inhibition [1] | outcome [2] | outcome [3] | activity change, negative = cytotoxicity [4] | activity change, negative = cytotoxicity [5]
22 | C[C@]12CCC3c4ccc(OS(=O)(=O)O)cc4CCC3C1CCC2=O (some centres not stated) | inactive | inactive | inactive | inactive | inactive | -13.1% | – | – | – | – | – | –
23 | O=C(OCCO)c1ccccc1O | inactive | inactive | inactive | inactive | inactive | -11% | – | – | – | – | – | –
24 | COc1cc(O)c(C(=O)Nc2nc(C(=O)NCCN(C(C)C)C(C)C)cs2)cc1OC | inactive | inactive | inactive | inactive | inactive | -17.9% | – | – | – | – | – | –
25 | C[C@H]1CN(C[C@H](Cc2ccccc2)C(=O)NCC(=O)O)CC[C@@]1(C)c1cccc(O)c1 | inactive | inactive | inactive | inactive | inactive | -6.59% and -17.3% | – | – | – | – | – | –
26 | CCCC1C(=O)N2C(N(C)C)=Nc3ccc(C)cc3N2C1=O (configuration not stated) | inactive | inactive | inactive | inactive | inactive | 2.29% [at 114 µM] | – | – | – | – | – | –
27 | Cc1cccc(C)c1NC(=O)C1CCCCN1C (configuration not stated) | inactive | inactive | inactive | inactive | inactive | -22.7% | – | – | – | – | – | –
28 | C=CCOc1ccc(CC(=O)O)cc1Cl | inactive | inactive | inactive | inactive | inactive | -9.87% [at 114 µM] | – | – | – | – | – | –
29 | OC[C@@H](O)C(O)[C@H](O)CO | inactive | inactive | inactive | inactive | inactive | 2.94% | – | – | – | – | – | –
30 | CCCC[C@H](C)C[C@H](O)/C=C/[C@H]1[C@H](O)CC(=O)[C@@H]1CCCC/C=C/C(=O)O | inactive | inactive | inactive | inactive | inactive | -18.9% | – | – | – | – | – | –
31 | C1CNCCN1 | inactive | inactive | inactive | inactive | inactive | 2.96% [at 114 µM] | – | – | – | – | – | –
32 | CC12C=CC(=O)NC1CCC1C2CCC2(C)C(C(=O)Nc3cc(C(F)(F)F)ccc3C(F)(F)F)CCC12 (configuration not stated) | inactive | inactive | inactive | inactive | inactive | -8.68% | – | – | – | – | – | –
33 | CCOC(=O)[C@H](CS)NCCN[C@@H](CS)C(=O)OCC | inactive | inactive | inactive | inactive | inactive | – | inactive | – | – | – | – | –
34 | CCC(=O)OCC(=O)[C@@]1(OC(=O)CC)[C@@H](C)C[C@H]2[C@@H]3CCC4=CC(=O)C=C[C@]4(C)[C@@]3(F)[C@@H](O)C[C@@]21C | inactive | inactive | inactive | inactive | inactive | – | inactive | – | – | – | – | –
35 | CCCCCCCCCCCCCCCC(=O)OCC(=O)[C@@]1(O)[C@H](C)C[C@H]2[C@@H]3CCC4=CC(=O)C=C[C@]4(C)[C@@]3(F)[C@@H](O)C[C@@]21C | inactive | inactive | inactive | inactive | inactive | 3.26% | – | – | – | – | – | –
36 | C=CC[N+]1([C@H]2C[C@H]3[C@@H]4CC[C@H]5C[C@H](O)[C@@H](N6CCOCC6)C[C@]5(C)[C@H]4CC[C@]3(C)[C@H]2OC(C)=O)CCCC1 | inactive | inactive | inactive | inactive | inactive | -19.7% and -28.9% | – | – | – | – | – | –
37 | NC(C(=O)NC1C(=O)N2C(C(=O)O)=C(CSc3cn[nH]n3)CSC12)c1ccc(O)cc1 (configuration not stated) | inactive | inactive | inactive | inactive | inactive | -22% | – | – | – | – | – | –
38 | CCC(=O)OCC(=O)[C@]1(OC(=O)CC)[C@H](C)C[C@H]2[C@H]3[C@H]([C@@H](O)C[C@@]21C)[C@@]1(C)C=CC(=O)C=C1C[C@H]3Cl | inactive | inactive | inactive | inactive | inactive | -6.25% | – | – | – | – | – | –
39 | CC1CC2C3CCC4=CC(=O)C=CC4(C)C3(F)C(O)CC2(C)C1(O)C(=O)COC(=O)c1cccc(S(=O)(=O)O)c1 (configuration not stated) | inactive | inactive | inactive | inactive | inactive | 4.79% | – | – | – | – | – | –
40 | C[C@]12CCC3=C4CCC(=O)C=C4CC[C@H]3[C@@H]1CC[C@@]2(O)CC#N | inactive | inactive | inactive | inactive | inactive | -3.65% | – | – | – | – | – | –
41 | NC[C@@H]1CC[C@@H](N)[C@@H](O[C@H]2[C@H](O)[C@@H](O[C@H]3O[C@H](CO)[C@@H](O)[C@H](N)[C@H]3O)[C@H](N)C[C@@H]2N)O1 | inactive | inactive | inactive | inactive | inactive | -17.7% [at 27.1 µM] | – | – | – | – | – | –
42 | O=[N+]([O-])O[C@@H]1CO[C@H]2[C@@H]1OC[C@@H]2O | inactive | inactive | inactive | inactive | inactive | -29.2% [at 114 µM] | – | – | – | – | – | –
